# Laboratory results taken from PubChem BioAssay AID1159580 (chemical genetic matrix, 2015).
# Hit rate of the full screen: of about 5,500 compounds, about 2,000 (36%) were called active. Another 18% or so got no clear call; they are omitted. Some of the results follow. Unmarked numbers belong to inactive results. Cut-off read from the data, not from the text of the source: active = normalized growth mostly below about 0.91 (no sharp cut-off); inconclusive = no clear call, values can overlap the other calls; inactive = mostly above about 0.92.
# Test: chemical genetic growth profiling, strain panel (AID 1159580);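 note: tested at 20 µM; growth read once vehicle control cultures reached saturation at 30 °C; 1 = growth at the plate median or of vehicle wells; lower values mean less growth of the strain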
# Details: growth OD
structure (smiles),measurement,setting,value
c1cc2c(cc1[C@H]1OC[C@H]3[C@@H]1CO[C@H]3c1ccc3c(c1)OCO3)OCO2,normalized growth,"S. cerevisiae deletion strains, locus YJR075W, strain HOC1, hits give low values",0.914
same,normalized growth,"S. cerevisiae deletion strains, locus YKL009W, strain mrt4, hits give low values",0.922
same,normalized growth,"S. cerevisiae deletion strains, locus YKL068W, hits give low values",0.929 (active)
same,normalized growth,"S. cerevisiae deletion strains, locus YKL085W, strain MDH1 (second series), hits give low values",0.915 (active)
same,normalized growth,"S. cerevisiae deletion strains, locus YKL085W, strain MDH1, hits give low values",0.915 (active)
same,normalized growth,"S. cerevisiae deletion strains, locus YKL160W, strain elf1, hits give low values",0.878 (active)
same,normalized growth,"S. cerevisiae deletion strains, locus YKL190W, strain CNB1, hits give low values",0.947
same,normalized growth,"S. cerevisiae deletion strains, locus YKR001C, strain vps1, hits give low values",0.683 (active)
same,normalized growth,"S. cerevisiae deletion strains, locus YKR026C, strain gcn3, hits give low values",0.916 (active)
same,normalized growth,"S. cerevisiae deletion strains, locus YKR091W, strain srl3, hits give low values",0.899 (active)
same,normalized growth,"S. cerevisiae deletion strains, locus YLL001W, strain dnm1, hits give low values",0.887 (active)
same,normalized growth,"S. cerevisiae deletion strains, locus YLL026W, hits give low values",0.922 (active)
same,normalized growth,"S. cerevisiae deletion strains, locus YLL041C, strain sdh2, hits give low values",0.926 (active)
same,normalized growth,"S. cerevisiae deletion strains, locus YLR027C, strain aat2, hits give low values",0.931
same,normalized growth,"S. cerevisiae deletion strains, locus YLR039C, strain RIC1, hits give low values",0.398 (active)
same,normalized growth,"S. cerevisiae deletion strains, locus YLR058C, strain SHM2, hits give low values",0.943
same,normalized growth,"S. cerevisiae deletion strains, locus YLR102C, strain apc9, hits give low values",0.923 (active)
same,normalized growth,"S. cerevisiae deletion strains, locus YLR113W, strain HOG1, hits give low values",0.865
same,normalized growth,"S. cerevisiae deletion strains, locus YLR221C, strain rsa3, hits give low values",0.886 (active)
same,normalized growth,"S. cerevisiae deletion strains, locus YLR258W, strain gsy2, hits give low values",0.914 (active)
same,normalized growth,"S. cerevisiae deletion strains, locus YLR262C, strain YPT6 (second series), hits give low values",0.455 (active)
same,normalized growth,"S. cerevisiae deletion strains, locus YLR262C, strain YPT6, hits give low values",0.415 (active)
same,normalized growth,"S. cerevisiae deletion strains, locus YLR268W, strain sec22, hits give low values",0.833 (active)
same,normalized growth,"S. cerevisiae deletion strains, locus YLR320W, strain mms22, hits give low values",0.732 (active)
same,normalized growth,"S. cerevisiae deletion strains, locus YLR330W, strain CHS5, hits give low values",0.816 (active)
same,normalized growth,"S. cerevisiae deletion strains, locus YLR342W, strain FKS1 (second series), hits give low values",0.77 (active)
same,normalized growth,"S. cerevisiae deletion strains, locus YLR342W, strain FKS1, hits give low values",0.9 (active)
same,normalized growth,"S. cerevisiae deletion strains, locus YLR357W, strain rsc2, hits give low values",0.951
same,normalized growth,"S. cerevisiae deletion strains, locus YLR370C, strain arc18, hits give low values",0.914
same,normalized growth,"S. cerevisiae deletion strains, locus YLR371W, strain rom2, hits give low values",0.912
same,normalized growth,"S. cerevisiae deletion strains, locus YLR384C, strain iki3, hits give low values",0.936
same,normalized growth,"S. cerevisiae deletion strains, locus YLR418C, strain cdc73, hits give low values",0.692 (active)
same,normalized growth,"S. cerevisiae deletion strains, locus YML016C, strain PPZ1, hits give low values",0.947
same,normalized growth,"S. cerevisiae deletion strains, locus YML032C, strain rad52, hits give low values",0.902 (active)
same,normalized growth,"S. cerevisiae deletion strains, locus YML120C, strain ndi1, hits give low values",0.897 (active)
same,normalized growth,"S. cerevisiae deletion strains, locus YML124C, strain tub3, hits give low values",0.902 (active)
same,normalized growth,"S. cerevisiae deletion strains, locus YMR058W, strain fet3, hits give low values",0.896 (active)
same,normalized growth,"S. cerevisiae deletion strains, locus YMR078C, strain ctf18, hits give low values",0.892 (active)
same,normalized growth,"S. cerevisiae deletion strains, locus YMR125W, strain sto1, hits give low values",0.826 (active)
same,normalized growth,"S. cerevisiae deletion strains, locus YMR129W, hits give low values",0.925
same,normalized growth,"S. cerevisiae deletion strains, locus YMR205C, strain PFK2, hits give low values",0.774 (active)
same,normalized growth,"S. cerevisiae deletion strains, locus YMR223W, strain ubp8, hits give low values",0.914
same,normalized growth,"S. cerevisiae deletion strains, locus YMR231W, strain pep5, hits give low values",0.934
same,normalized growth,"S. cerevisiae deletion strains, locus YMR307W, strain GAS1, hits give low values",0.9
same,normalized growth,"S. cerevisiae deletion strains, locus YNL067W, strain RPL9B, hits give low values",0.957
same,normalized growth,"S. cerevisiae deletion strains, locus YNL071W, strain lat1, hits give low values",0.614 (active)
same,normalized growth,"S. cerevisiae deletion strains, locus YNL128W, strain TEP1, hits give low values",1.01
same,normalized growth,"S. cerevisiae deletion strains, locus YNL153C, strain GIM3, hits give low values",0.822 (active)
same,normalized growth,"S. cerevisiae deletion strains, locus YNL183C, strain NPR1, hits give low values",0.925
same,normalized growth,"S. cerevisiae deletion strains, locus YNL209W, strain ssb2, hits give low values",0.958
same,normalized growth,"S. cerevisiae deletion strains, locus YNL233W, strain BNI4, hits give low values",0.882
same,normalized growth,"S. cerevisiae deletion strains, locus YNL248C, strain rpa49, hits give low values",0.948
same,normalized growth,"S. cerevisiae deletion strains, locus YNL250W, strain rad50, hits give low values",0.929
same,normalized growth,"S. cerevisiae deletion strains, locus YNL271C, strain bni1, hits give low values",0.932
same,normalized growth,"S. cerevisiae deletion strains, locus YNL298W, strain CLA4, hits give low values",0.922
same,normalized growth,"S. cerevisiae deletion strains, locus YNL307C, strain MCK1, hits give low values",0.797 (active)
same,normalized growth,"S. cerevisiae deletion strains, locus YNL322C, strain KRE1 (second series), hits give low values",0.907
same,normalized growth,"S. cerevisiae deletion strains, locus YNL322C, strain KRE1, hits give low values",0.94
same,normalized growth,"S. cerevisiae deletion strains, locus YNR049C, strain mso1, hits give low values",0.917 (active)
same,normalized growth,"S. cerevisiae deletion strains, locus YNR052C, strain pop2, hits give low values",0.899 (active)
same,normalized growth,"S. cerevisiae deletion strains, locus YOL012C, strain htz1",0.632
same,normalized growth,"S. cerevisiae deletion strains, locus YOL147C, strain pex11, hits give low values",0.914 (active)
same,normalized growth,"S. cerevisiae deletion strains, locus YOR001W, strain rrp6, hits give low values",0.945
same,normalized growth,"S. cerevisiae deletion strains, locus YOR061W, strain CKA2, hits give low values",0.948
same,normalized growth,"S. cerevisiae deletion strains, locus YOR069W, strain VPS5, hits give low values",0.962
same,normalized growth,"S. cerevisiae deletion strains, locus YOR070C, strain gyp1, hits give low values",0.908 (active)
same,normalized growth,"S. cerevisiae deletion strains, locus YOR080W, strain dia2, hits give low values",0.909 (active)
same,normalized growth,"S. cerevisiae deletion strains, locus YOR083W, strain WHI5, hits give low values",0.877 (active)
same,normalized growth,"S. cerevisiae deletion strains, locus YOR106W, strain vam3, hits give low values",0.908
same,normalized growth,"S. cerevisiae deletion strains, locus YOR136W, strain idh2, hits give low values",0.973
same,normalized growth,"S. cerevisiae deletion strains, locus YOR144C, strain elg1, hits give low values",0.907 (active)
same,normalized growth,"S. cerevisiae deletion strains, locus YOR184W, strain ser1, hits give low values",0.624 (active)
same,normalized growth,"S. cerevisiae deletion strains, locus YOR231W, strain MKK1, hits give low values",0.897
same,normalized growth,"S. cerevisiae deletion strains, locus YOR265W, strain rbl2, hits give low values",0.906 (active)
same,normalized growth,"S. cerevisiae deletion strains, locus YOR270C, strain vph1, hits give low values",0.639 (active)
same,normalized growth,"S. cerevisiae deletion strains, locus YOR290C, strain snf2, hits give low values",0.828 (active)
same,normalized growth,"S. cerevisiae deletion strains, locus YOR316C, strain cot1, hits give low values",0.912 (active)
same,normalized growth,"S. cerevisiae deletion strains, locus YPL051W, strain arl3, hits give low values",0.865 (active)
same,normalized growth,"S. cerevisiae deletion strains, locus YPL055C, strain LGE1, hits give low values",0.923
same,normalized growth,"S. cerevisiae deletion strains, locus YPL078C, strain atp4, hits give low values",0.863 (active)
same,normalized growth,"S. cerevisiae deletion strains, locus YPL106C, strain sse1, hits give low values",0.886
same,normalized growth,"S. cerevisiae deletion strains, locus YPL240C, strain hsp82, hits give low values",0.919 (active)
same,normalized growth,"S. cerevisiae deletion strains, locus YPL241C, strain CIN2, hits give low values",0.945
same,normalized growth,"S. cerevisiae deletion strains, locus YPL256C, strain CLN2, hits give low values",0.898
same,normalized growth,"S. cerevisiae deletion strains, locus YPR119W, strain clb2, hits give low values",0.914 (active)
same,normalized growth,"S. cerevisiae deletion strains, locus YPR141C, strain kar3, hits give low values",0.897 (active)
same,normalized growth,"S. cerevisiae deletion strains, locus YPR163C, strain tif3, hits give low values",0.866 (active)
same,normalized growth,"S. cerevisiae deletion strains, locus YPR167C, strain met16, hits give low values",0.887 (active)
same,normalized growth,"S. cerevisiae deletion strains, strain wtn01, hits give low values",0.854 (active)
same,normalized growth,"S. cerevisiae strains, strain wild type, hits give low values",0.93
